Source: PubChem BioAssay (NCI)
“And” between values parts separate entries of the source, which are not always exact repeats. Equal values may be shown once. Compounds without any hit were thinned out: in the full panel of roughly 83,000, 20% have a hit.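 Method: cells in 96-well plates; compound added at one concentration; 48 h incubation; percent growth measured; values under 10 scored active.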 The source made the active and inactive calls.

Key:
Experiment in all cases: NCI-60 one-dose screen, 48 h (100 = growth as untreated, 0 = no growth, -100 = all killed)
SK-MEL-2 melanoma = settings: 10 µM unless noted
EKVX NSCLC = settings: 10 µM unless noted
SN12C renal = settings: 10 µM unless noted
UO-31 renal = settings: 10 µM unless noted
TK-10 renal = tested on: TK-10 renal
ACHN renal = settings: 10 µM unless noted
CAKI-1 renal = settings: 10 µM unless noted
A498 renal = settings: 10 µM unless noted
CCRF-CEM leukemia = settings: 10 µM unless noted
MOLT-4 leukemia = settings: 10 µM unless noted
SR leukemia = settings: 10 µM unless noted
RPMI-8226 leukemia = settings: 10 µM unless noted
OVCAR-8 ovarian = settings: 10 µM unless noted
OVCAR-5 ovarian = settings: 10 µM unless noted
OVCAR-4 ovarian = settings: 10 µM unless noted
SK-OV-3 ovarian = settings: 10 µM unless noted
IGROV1 ovarian = settings: 10 µM unless noted
OVCAR-3 ovarian = settings: 10 µM unless noted
HS 578T breast = settings: 10 µM unless noted
NCI/ADR-RES ovarian = settings: 10 µM unless noted

C=C(C)[C@@H]1CC[C@]2(C)[C@H](CC(=O)N[C@H]3[C@@H]4C[C@](C)(C(=O)OC)CC[C@]4(C)CC[C@]32C)[C@@]1(C)CCC#N
growth (SK-MEL-2 melanoma): 95.3% (inactive)
growth (EKVX NSCLC): 93.2% (inactive)
growth (SN12C renal): 79.4% (inactive)
growth (UO-31 renal): 75.7% (inactive)
growth (TK-10 renal; 10 µM unless noted): 104% (inactive)
growth (ACHN renal): 88% (inactive)
growth (CAKI-1 renal): 79.2% (inactive)
growth (A498 renal): 101% (inactive)
growth (CCRF-CEM leukemia): 75.1% (inactive)
growth (MOLT-4 leukemia): 42.7% (inactive)
growth (SR leukemia): 41.8% (inactive)
growth (RPMI-8226 leukemia): 48.3% (inactive)
growth (OVCAR-8 ovarian): 78.7% (inactive)
growth (OVCAR-5 ovarian): 91.6% (inactive)
growth (OVCAR-4 ovarian): 76.7% (inactive)
growth (SK-OV-3 ovarian): 97.4% (inactive)
growth (IGROV1 ovarian): 95.2% (inactive)
growth (OVCAR-3 ovarian): 79.7% (inactive)
growth (HS 578T breast): 93.4% (inactive)
growth (NCI/ADR-RES ovarian): 86.6% (inactive)

CC[C@]12CN3CCc4c([nH]c5ccccc45)[C@@](C(=O)OC)(c4cc5c(cc4OC)N(C)[C@H]4[C@@](O)(C(=O)OC)[C@H](OC(C)=O)[C@]6(CC)C=CCN7CC[C@]54[C@@H]76)CC(C3)[C@H]1O2 (stereo not given in full)
growth (SK-MEL-2 melanoma): 31% (inactive)
growth (EKVX NSCLC): 28.4% (inactive)
growth (SN12C renal): 29.1% (inactive)
growth (UO-31 renal): 32.8% (inactive)
growth (TK-10 renal; 10 µM): 27.6% (inactive)
growth (TK-10 renal; 100 µM): 88% (inactive) and -96.5% (active)
growth (ACHN renal): 40.5% (inactive)
growth (CAKI-1 renal): 38.9% (inactive)
growth (A498 renal): -12.3% (active)
growth (CCRF-CEM leukemia): 5.37% (active)
growth (MOLT-4 leukemia): 25.7% (inactive)
growth (SR leukemia): 14.4% (inactive)
growth (RPMI-8226 leukemia): 20.5% (inactive)
growth (OVCAR-8 ovarian): 7.27% (active)
growth (OVCAR-5 ovarian): 49% (inactive)
growth (OVCAR-4 ovarian): 28% (inactive)
growth (SK-OV-3 ovarian): 22.1% (inactive)
growth (OVCAR-3 ovarian): -60.4% (active)
growth (HS 578T breast): -25.1% (active)
growth (NCI/ADR-RES ovarian): 82% (inactive)

O=c1ccc2nc(-c3ccccn3)nn(-c3ccccc3)c-2c1
growth (SK-MEL-2 melanoma): 106% (inactive)
growth (EKVX NSCLC): 115% (inactive)
growth (SN12C renal): 84.6% (inactive)
growth (UO-31 renal): 40.1% (inactive)
growth (TK-10 renal; 10 µM unless noted): -70.9% (active)
growth (ACHN renal): -84.7% (active)
growth (CAKI-1 renal): 72.5% (inactive)
growth (A498 renal): 91.9% (inactive)
growth (CCRF-CEM leukemia): 8.49% (active)
growth (MOLT-4 leukemia): 5.56% (active)
growth (SR leukemia): 5.21% (active)
growth (RPMI-8226 leukemia): 50.3% (inactive)
growth (OVCAR-8 ovarian): 87.1% (inactive)
growth (OVCAR-5 ovarian): 109% (inactive)
growth (OVCAR-4 ovarian): 81.8% (inactive)
growth (SK-OV-3 ovarian): 84.9% (inactive)
growth (IGROV1 ovarian): 87.9% (inactive)
growth (OVCAR-3 ovarian): -21.9% (active)
growth (HS 578T breast): 93.9% (inactive)
growth (NCI/ADR-RES ovarian): 98% (inactive)

CCOC(=O)CCCn1c(-c2ccccc2)cc(-c2ccccc2)c(C#N)c1=O
growth (SK-MEL-2 melanoma): 94.8% (inactive)
growth (EKVX NSCLC): 93.4% (inactive)
growth (SN12C renal): 84.6% (inactive)
growth (UO-31 renal): 71.5% (inactive)
growth (TK-10 renal; 10 µM unless noted): 113% (inactive)
growth (ACHN renal): 94.7% (inactive)
growth (CAKI-1 renal): 57.3% (inactive)
growth (A498 renal): 25.7% (inactive)
growth (CCRF-CEM leukemia): 88.4% (inactive)
growth (MOLT-4 leukemia): 82.1% (inactive)
growth (SR leukemia): 63.7% (inactive)
growth (RPMI-8226 leukemia): 87.2% (inactive)
growth (OVCAR-8 ovarian): 85.6% (inactive)
growth (OVCAR-5 ovarian): 99.5% (inactive)
growth (OVCAR-4 ovarian): 94.8% (inactive)
growth (SK-OV-3 ovarian): 100% (inactive)
growth (IGROV1 ovarian): 77.2% (inactive)
growth (OVCAR-3 ovarian): 103% (inactive)
growth (HS 578T breast): 67.8% (inactive)
growth (NCI/ADR-RES ovarian): 72% (inactive)

COC1=CC(=O)C(OC)=C(O)C1=O
growth (SK-MEL-2 melanoma): 105% (inactive)
growth (EKVX NSCLC): 98.1% (inactive)
growth (SN12C renal): 98.2% (inactive)
growth (UO-31 renal): 93.1% (inactive)
growth (TK-10 renal; 10 µM unless noted): 105% (inactive)
growth (ACHN renal): 98.2% (inactive)
growth (CAKI-1 renal): 93.9% (inactive)
growth (A498 renal): 106% (inactive)
growth (CCRF-CEM leukemia): 108% (inactive)
growth (MOLT-4 leukemia): 107% (inactive)
growth (SR leukemia): 107% (inactive)
growth (RPMI-8226 leukemia): 110% (inactive)
growth (OVCAR-8 ovarian): 103% (inactive)
growth (OVCAR-5 ovarian): 95.2% (inactive)
growth (OVCAR-4 ovarian): 90.8% (inactive)
growth (SK-OV-3 ovarian): 91% (inactive)
growth (IGROV1 ovarian): 103% (inactive)
growth (OVCAR-3 ovarian): 105% (inactive)
growth (HS 578T breast): 113% (inactive)
growth (NCI/ADR-RES ovarian): 101% (inactive)

CCOC(=O)c1cc2c(n1Cc1cc(OC)cc(OC)c1Br)-c1nc(NC(C)=O)sc1CCC2
growth (SK-MEL-2 melanoma): 82.6% (inactive)
growth (EKVX NSCLC): 58.6% (inactive)
growth (SN12C renal): 77.5% (inactive)
growth (UO-31 renal): 51.8% (inactive)
growth (TK-10 renal; 10 µM unless noted): 94.4% (inactive)
growth (ACHN renal): 91.2% (inactive)
growth (CAKI-1 renal): 67.3% (inactive)
growth (A498 renal): 55.8% (inactive)
growth (CCRF-CEM leukemia): 56.3% (inactive)
growth (MOLT-4 leukemia): 46.7% (inactive)
growth (SR leukemia): 58.9% (inactive)
growth (RPMI-8226 leukemia): 60.5% (inactive)
growth (OVCAR-8 ovarian): 64.9% (inactive)
growth (OVCAR-5 ovarian): 115% (inactive)
growth (OVCAR-4 ovarian): 73.4% (inactive)
growth (SK-OV-3 ovarian): 82.1% (inactive)
growth (IGROV1 ovarian): 87.5% (inactive)
growth (OVCAR-3 ovarian): 81.4% (inactive)
growth (HS 578T breast): 64.6% (inactive)
growth (NCI/ADR-RES ovarian): 78.6% (inactive)

COc1cc(F)c(/C=C/c2cc(/C=C/c3cc(OC)c(OC)cc3F)n(-c3cc(F)cc(F)c3)n2)cc1OC
growth (SK-MEL-2 melanoma): 59.5% (inactive)
growth (EKVX NSCLC): 57.7% (inactive)
growth (SN12C renal): 72.5% (inactive)
growth (UO-31 renal): 85.4% (inactive)
growth (TK-10 renal; 10 µM unless noted): 68.9% (inactive)
growth (ACHN renal): 117% (inactive)
growth (CAKI-1 renal): 98.5% (inactive)
growth (A498 renal): 92.4% (inactive)
growth (CCRF-CEM leukemia): 51.9% (inactive)
growth (MOLT-4 leukemia): 71.5% (inactive)
growth (SR leukemia): 8.98% (active)
growth (RPMI-8226 leukemia): 18% (inactive)
growth (OVCAR-8 ovarian): 36.6% (inactive)
growth (OVCAR-5 ovarian): 51.4% (inactive)
growth (OVCAR-4 ovarian): 49.9% (inactive)
growth (SK-OV-3 ovarian): 108% (inactive)
growth (IGROV1 ovarian): 88.6% (inactive)
growth (OVCAR-3 ovarian): 24.2% (inactive)
growth (HS 578T breast): 38% (inactive)
growth (NCI/ADR-RES ovarian): 12% (inactive)
